Results from PubChem BioAssay AID1159506 (National Center for Advancing Translational Sciences (NCATS), 2015).
Over roughly 59,000 sequences, the read-out has its median near -0.00055; the lowest 2% begin near -2. This is one part of a sample in which the lowest values are shown more often than they occur.

experiment: Identification of proteins required for the processing of the EWS-FLI1 nascent transcript; conditions: TC32 Ewing sarcoma NR0B1-luc vs CMV-luc (EWS-FLI1 target promoter against control promoter), 48 h; screened at 20 nM (by protocol);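 further: robust z of luciferase light less the median z of siRNAs with the same seed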
Experimental: Ewing sarcoma (ES) cells depend on the EWS-FLI1 fusion transcription factor for cell survival. Using an assay of EWS-FLI1 activity and genome-wide siRNA screening we have identified proteins required for the processing of the EWS-FLI1 nascent transcript. Parallel genome-wide siRNA-mediated RNAi screens were conducted in Ewing sarcoma TC32 cell lines expressing a luciferase (luc) reporter protein driven by either the promoter of the EWS-FLI1 target gene NR0B1 (TC32-NR0B1-luc) or the CMV promoter (TC32-CMV-luc). Luciferase activity was assessed 48 hours post siRNA-transfection.
Twenty microl of serum-free media containing Lipofectamine RNAiMax (0.05 microl) was added to wells containing siRNA (0.8 pmol). Lipid and siRNA were allowed to complex for 45 min at ambient temperature before addition of 600 cells in RPMI-1640, 20% FBS to yield final transfection mixtures containing 20 nM siRNA in RPMI-1640, 10% FBS. Luciferase expression was measured using OneGlo (Promega, Madison, WI). The genome-wide screening campaign was conducted using Ambion's human genome library version 4.1 (Ambion, Austin TX). This library targets approximately 21000 human genes, three siRNAs per gene. Each siRNA is arrayed in an individual well of a 384-well plate. Parallel transfections were conducted in TC32-NR0B1-luc and TC32-CMV-luc cell lines and luciferase expression (OneGlo, Promega) was assayed 48 h later on a PerkinElmer Envision 2104 Multilabel plate reader (PerkinElmer, Waltham, MA). Qiagen's AllStars Negative control was incorporated on all screening plates for normalization (16 wells per plate). Qiagen, Germantown, MDsiGL4 was incorporated as a positive transfection control (16 wells per plate) on all plates. […] The raw luciferase data for the NR0B1- and CMV-luc screens were normalized and z-score-MAD transformed using standard methods (Chung et al., 2008). The miRNA-like seed sequence of every siRNA was determined and the median z-score for all siRNA sequences with the same seed sequence was calculated. This z-score was subtracted from the z-score associated with each siRNA with that seed sequence to generate a seed-adjusted z-score value (Z) that was used when the results for the three siRNAs corresponding to each gene were compared (Marine et al., 2012)

Q: For UUCGAGAAAAGCAGAAUCC against PRORSD1P, which seed-corrected z-score is on record?
A: -0.604

Q: Which seed-corrected z-score does the source give for UAUCGAUUUGGGUCGUAGC against GNL1 here?
A: 0.128

Q: With ACUCGAAGCAUCUCGAUGG against HAS3 as the sequence, how does the seed-corrected z-score read?
A: -0.313

Q: With UAUCCAACUAUCUAAACUG against TMEM184C as the sequence, how does the seed-corrected z-score read?
A: -16.9

Q: For UUGCUCACAAUAAAAUAGC against GPR89A, which seed-corrected z-score is on record?
A: -0.56

Q: With UAUGUUGUCACGCAGCACU against HIST1H4F as the sequence, how does the seed-corrected z-score read?
A: 1.31

Q: For UUCUGCACUCGAGUAAAGG against MAD2L1, which seed-corrected z-score is on record?
A: 0.536

Q: Which seed-corrected z-score does the source give for AUCUUUAACCCGAAAGGUC against STRC here?
A: -3.57

Q: Which seed-corrected z-score does the source give for UUCAUUGCGAUUAGCCUGC against ANXA13 here?
A: -0.522

Q: With UCCGAUAGAGGUUAGACCG against PPT2 as the sequence, how does the seed-corrected z-score read?
A: -0.518

Q: With UCUGGAGUUCUCAUUAGAC against IRF7 as the sequence, how does the seed-corrected z-score read?
A: 0.205

Q: For UCAUGAUCUAUGUAGCCCG against ODF3L1, which seed-corrected z-score is on record?
A: -2.53

Q: For UACUCUAUCCGCUGUGCCC against RCC2, which seed-corrected z-score is on record?
A: -0.853

Q: For UUAUCUGGAAUGAACAAUG against PHF3, which seed-corrected z-score is on record?
A: -0.486

Q: For UGGAGUAAGAGCUAUACGC against CYTIP, which seed-corrected z-score is on record?
A: -0.125

Q: With UCUCUUGAUGUGGACACUC against ITGAD as the sequence, how does the seed-corrected z-score read?
A: -0.0619

Q: With UAGGGCGCAAGGGUAUGUG against SPDYE3 as the sequence, how does the seed-corrected z-score read?
A: -0.136

Q: For UUCAUGACAGUGACGAUGC against ITPR3, which seed-corrected z-score is on record?
A: -0.0506

Q: With UUUCUUAGAAAGCGGUUCC against MORN5 as the sequence, how does the seed-corrected z-score read?
A: -0.0295

Q: Which seed-corrected z-score does the source give for UUCUGUACGCAGGUGAUUG against COL1A1 here?
A: 0.0612

Q: For AUCAUUAUCCUUCUCAUCC against IRF6, which seed-corrected z-score is on record?
A: -0.561

Q: With UCAGUUUGAUUAUUUCUCU against RASSF4 as the sequence, how does the seed-corrected z-score read?
A: 0.41

Q: With ACUGCUUUCCUUAAAAUCC against CCDC40 as the sequence, how does the seed-corrected z-score read?
A: -3.74

Q: Which seed-corrected z-score does the source give for UUUCGUCUCAGCACUGCAC against ANKMY1 here?
A: 0.0118

Q: For AAAUAUAUCUCUUGGAUCU against LRRC75A-AS1, which seed-corrected z-score is on record?
A: 0.788

Q: With UGAAUGUCAAUGUCGUAUG against PCDHB1 as the sequence, how does the seed-corrected z-score read?
A: -0.133

Q: For UGAUGUCUACAAUAUCACC against RPL21P20, which seed-corrected z-score is on record?
A: -2.36

Q: With UUAAUUGCAUUUGCAGACC against CCDC171 as the sequence, how does the seed-corrected z-score read?
A: 0.492

Q: With UUCGAGACGAUUUCCAGUG against CMIP as the sequence, how does the seed-corrected z-score read?
A: -2.27

Q: Which seed-corrected z-score does the source give for AAAGUCAGCACUUCGAUCC against MCTP1 here?
A: -2.38

Q: With AUCGUAACAAGAAAGUUCC against RNF17 as the sequence, how does the seed-corrected z-score read?
A: 1.39

Q: For AAACUUGCGAUCUCAUAUG against FBXW12, which seed-corrected z-score is on record?
A: -0.183

Q: For UUCGUGUUUUGAAUCUUGG against B4GALT2, which seed-corrected z-score is on record?
A: 1.23

Q: With UGUAGUGACAUCUCCGCCU against MCFD2P1 as the sequence, how does the seed-corrected z-score read?
A: 0.515

Q: For UUUCGGUUCCUUGAAACCA against DBNL, which seed-corrected z-score is on record?
A: -0.0899

Q: For UUCUUAGCUCCCACGAUCC against ZNF512, which seed-corrected z-score is on record?
A: 0.51
